This note sets out measurements from publication PMC12136788.

Numbering of substitutions follows the chain as printed. Whole data set: some 24,000 sequences, median “enrichment r” near 0.99, cut for the highest 2% near 3.7. The sample as a whole holds a higher share of the highest values than the screen did.

T1: UNK ZnF1-3 (human, UniProt Q9C0B0 31-174)
T1 sequence: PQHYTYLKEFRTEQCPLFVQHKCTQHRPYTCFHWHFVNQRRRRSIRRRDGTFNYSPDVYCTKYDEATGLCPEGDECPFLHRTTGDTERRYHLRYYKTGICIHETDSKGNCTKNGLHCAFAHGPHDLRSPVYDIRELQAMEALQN

B1: 90994690_90994914_4067_CDS_ENSMUSG00000040687_ENSMUST00000111370|mouse|control|control (ssRNA)
RNA: GGGAGUUCUACAGUCCGACGAUCGAGGUACCUGUCGAUCAUUUCCUGAGGACCCUGGUCCAUACCCAUUCCUUCUCUUUCCAACAUUACAGCAUCUAAGAAUGCAUCUUCCCAGAACUGCAUUUGGUCCCAUAAGGUAGAACGCAACAGAGGAUUGAGCAUCA
B2: chr7:130129250:130129251:+_ENSMUSG00000030779_ENSMUST00000052135|mus_mus|FALSE|FALSE (ssRNA)
RNA: GGGAGUUCUACAGUCCGACGAUCCUCCUCUGGUAAGAAGGGUGGUUUCUCUUUCUUCCCGAUUGCAUAGGCCUCUGCAUCUAUAGUUGGUAUUGCAUAUUUUCCAGUGUUUGUAAGCAUUGCACCUUUCAUGUUAGGAUCUUUCAACAGAGGAUUGAGCAUCA
B3: chr14:89338683:89338684:+_ENSG00000165533_ENST00000346301|hu_hu|hu_hu_hu_mus_False|38_98 (ssRNA)
RNA: GGGAGUUCUACAGUCCGACGAUCGUGGUUGUUGUGGACCAGAGCCAGCCUGAAGCAUUGGUGGGCCAAGUUUGUAUCUCCGAUUCCCACAGCUAUGUGUCCCAAGUUGUACCAGACAUCAGCUGCCUCUUCUUCAUUUUCAGCCAACAGAGGAUUGAGCAUCA
B4: chr3:179287964:179287965:+_ENSG00000136518_ENST00000429709|hu_hu|hu_hu_hu_mus_True|68_68 (ssRNA)
RNA: GGGAGUUCUACAGUCCGACGAUCCUUGAGUGGUGAGAUGGCCUCCAUGUUCUCCCUGGGCACGCGGAGAGCAUUAGUGUCUAUGUAGUAGGUGGGCCCGCCCUGCUUGCCUUUGUCACCAUCAAUCUCCAUCAUUGUACUUCCCAACAGAGGAUUGAGCAUCA
B5: chr7:117217587:117217588:+_ENSMUSG00000061079_ENSMUST00000084727|mus_hu|FALSE|FALSE (ssRNA)
RNA: GGGAGUUCUACAGUCCGACGAUCGAUAUAAGCUGUGGUACCAUCUUCCAGCUGAACCGCCUGUAAUGCACUCUGGUCAUAACUAUUACUUUUAGGUAUGGGUACAUGUUGAACAUAGGCCGCAGAACCAUCUUCCAACUGAAUCAACAGAGGAUUGAGCAUCA
B6: chr5:95152273:95152274:-_ENSG00000173221_ENST00000237858|hu_mus|motif|central (ssRNA)
RNA: GGGAGUUCUACAGUCCGACGAUCCAGCCGAGUCAUCAGCUCCCCAGUCUGUUGCAUGGAGAUUAGAUCACUGCAUCCGCCGGUGCAGUCUUUACCUAUGAAGACCCGAGGAACUGUUCUCGCUCCGGUGAGCUGUUGUAAAUACAACAGAGGAUUGAGCAUCA
B7: 12280944_12281064_4437_CDS_ENSMUSG00000032625_ENSMUST00000046121|mouse|control|control (ssRNA)
RNA: GGGAGUUCUACAGUCCGACGAUCGGGCUGGGUGCAGGUUUCCUCCAAAACUAUUUGUUUAUUACCAUCUAUGAUGAGCUCUGUGUUAGCACAGAACUCUUCGUCCACCACUUUGCUGAAAUCCUCAGCUGAGCCAUCACUCACCAACAGAGGAUUGAGCAUCA
B8: chr7:75956504:75956505:-_ENSG00000170027_ENST00000307630|hu_mus|FALSE|FALSE (ssRNA)
RNA: GGGAGUUCUACAGUCCGACGAUCAUAGAACUGCAUGUCACUAUAGCAACAUCCAAAACAGAUCAAUCUGUUACAAUCACUAUUUGGUAAAGCAAACUUUACCCCUGAAAGGAAAAAAUUAAAUUAAAAAAAAGAAGUUUAAAACAACAGAGGAUUGAGCAUCA
B9: chr9:37780659:37780660:-_ENSG00000107371_ENST00000396521|hu_hu|FALSE|FALSE (ssRNA)
RNA: GGGAGUUCUACAGUCCGACGAUCGGUUCACCUGAAAAAACCCAUAGUUUUUUGCCUCAACUGACCUGUAAAAAAGUCCACCUAUAUCAACUUUCUGCCAAUCUGGAGAAGAUCUGUUUUCUUUGAUCUGACGUCAUGUGUUCACAACAGAGGAUUGAGCAUCA
B10: chr15:79189586:79189587:+_ENSG00000185787_ENST00000426013|hu_hu|motif|central (ssRNA)
RNA: GGGAGUUCUACAGUCCGACGAUCUGAAAACACUGGCAGCAAUUUUGAAAUGAAAAAAAAAAAGAAAGAAGAAAAAAGGAGCGGUUACCCCCUUUUAUUUUUUCUCUGUUUAAAAUCAAACAGAAAACAAACAUCAAUUGUUAUCAACAGAGGAUUGAGCAUCA
B11: chr7:75956504:75956505:-_ENSG00000170027_ENST00000307630|hu_mus|motif|central (ssRNA)
RNA: B8 RNA with U80G, A81G
B12: chr15:79189586:79189587:+_ENSG00000185787_ENST00000426013|hu_hu|FALSE|FALSE (ssRNA)
RNA: B10 RNA with G82U, G83A
B13: 65006457_65008074_834_CDS_ENSMUSG00000029920_ENSMUST00000031984|mouse|control|control (ssRNA)
RNA: GGGAGUUCUACAGUCCGACGAUCUGUUGAUUCAAUCAACUUUAGAAGAUCACUGUCACUUCUUUGUGGAAACAGUUCCUUCAAUGUCUGAAGCUUAGCAUCUUUAAGAUCUUCCAAUUCUGAAAGGUCUUCCAGUUCUGAACUCAACAGAGGAUUGAGCAUCA
B14: 54532588_54532708_162_CDS_ENSMUSG00000073678_ENSMUST00000097739|mouse|control|control (ssRNA)
RNA: GGGAGUUCUACAGUCCGACGAUCGAAUUUAAAUGUAUCCUUUUUUUUUUCCCCUAAAAAAGGGAUGUAAAAAAUCCAAUAUGAAACAGAAAAAGUACACAUGAAAUACAAAAUACACUGUCUGUUUGGCUCUGGAGCAGUUAGCAACAGAGGAUUGAGCAUCA
B15: chr1:225611761:225611762:-_ENSG00000143815_ENST00000272163|hu_mus|hu_hu_hu_mus_True|8_98 (ssRNA)
RNA: GGGAGUUCUACAGUCCGACGAUCCCAGGCCAUCGGCCUCUUACCACUUCACCCUCAACAAACUUCCUACUUGGCAUUUUCUAAAAUUAGUCUGGCCGCGCUCCGGCGGGAACUCCAGCCACUCCAGGGAGAAUAGUAGCAGCCCAACAGAGGAUUGAGCAUCA
B16: 35472726_35489589_359_3pUTR_ENSMUSG00000029840_ENSMUST00000031866|mouse|control|control (ssRNA)
RNA: GGGAGUUCUACAGUCCGACGAUCCUGUCCACAAUCUGCAGCAUAAUGAAGAGGCUUCCUUCCACCCUCUAGUGUCCGGUUGACAUCUUCUCCCUUAGCCACAUAGUCCUUCACCUCAUCCAAGUCUCCGUUUUUCAGGGCCCACAACAGAGGAUUGAGCAUCA
B17: chr17:47010600:47010601:-_ENSG00000159210_ENST00000290330|hu_hu|FALSE|FALSE (ssRNA)
RNA: GGGAGUUCUACAGUCCGACGAUCACUGACAGUCACGUAGCCAUUCUCUGCCAGCUGCAGCACCACGGUGUGAUCCAUAUUGAGCUCAGCUGGAACAGACUGAAUGAGGUAAGUGCCGCCCACAGGGAUGAUGCCGAAGCCAGUCAACAGAGGAUUGAGCAUCA
B18: chr2:217001844:217001845:+_ENSG00000079246_ENST00000392132|hu_hu|FALSE|FALSE (ssRNA)
RNA: GGGAGUUCUACAGUCCGACGAUCGCCGACUUGAGGAUUAGCUCUUUUGUCAUAAGCAUAUCGAACUAUGGCCACCAUGUCUAAGUCAUCCAAAGCAUGAAUCAGGGAGGAAAGUGCAACUGCAGCUGCCUCAUCAUCUCUUGCCAACAGAGGAUUGAGCAUCA
B19: chr21:40768814:40768815:+_ENSG00000182093_ENST00000333781|hu_mus|motif|central (ssRNA)
RNA: GGGAGUUCUACAGUCCGACGAUCCUGGCCUUCCCCUCAGCUGAAAGGGUGGAGAACGAUAGCCACAACUUUGUUACAGACGGAAAUCCAACAGGUGAUUCCAAUUCCACCUGCUACUCGAGUAGGAAAGGCUACCAGGCGGUCCAACAGAGGAUUGAGCAUCA
B20: 96412582_96412966_892_CDS_ENSG00000111144_ENST00000228740|human|control|control (ssRNA)
RNA: GGGAGUUCUACAGUCCGACGAUCGCCACCAUAAGGGAAGGAUGGUGGCAGGACCAAUAGGUCAUACUGUCCCCAUACAUACGGUCCUCCCAGAUCUUCUGCUAUUUUAAGCAUAGAUUCAGUCUCAGAAAACUCAUAAGCAGACAACAGAGGAUUGAGCAUCA
B21: 32585910_32588873_1288_CDS_ENSMUSG00000024381_ENSMUST00000025239|mouse|control|control (ssRNA)
RNA: GGGAGUUCUACAGUCCGACGAUCUGAGAAAGGCCCAGGGGCCUCAAACUGGGAGGGGGUGGUCACGCUGAUCUCAGGGACAAAUGCGUCAUCAAAAAGGCUGAGAAUCUGCUCCUGCUUCAUCUCCUUGGAUGGGGUGUGUUUCAACAGAGGAUUGAGCAUCA
B22: chrX:117107323:117107324:-_ENSG00000003096_ENST00000371878|hu_mus|motif|central (ssRNA)
RNA: GGGAGUUCUACAGUCCGACGAUCUUUGAGCUGCAACAGUACAAAUGGGAUAUAAACCUCAGCAUAGCCUUAGGCCACAGCGGAUAGAGAUCAGUGACUAAAUUCAGCAGCCCGCUUUCCUCCUGUGAAAGCUCUGGCCACACACAACAGAGGAUUGAGCAUCA

For this experiment, the target named is T1, UNK ZnF1-3. The experiment can be described thus: nsRBNS (natural sequence RNA bind-n-seq); RBNS binding buffer (assumed for nsRBNS): 25 mM Tris pH 7.5, 150 mM KCl, 3 mM MgCl2, 0.01% Triton X-100, 500 ug/ml BSA, 20 U/ml SUPERase-In, 4 C; UNK is unkempt and MSI1 is Musashi-1; names of the RNAs are library labels; protein concentration not given here; high values mean tight binding.
B1 came in with a binding signal of 0.917 enrichment R.
Then B2, with 0.384 enrichment R.
Under B3 stands 0.877 enrichment R; under B4, 0.757 enrichment R; under B5, 0.834 enrichment R.
In turn, B6 returned a binding signal of 1.01 enrichment R.
As to B7, the binding signal came out at 0.732 enrichment R.
For the molecule B8, the binding signal was 9.16 enrichment R.
For B9, the binding signal turned out to be 0.913 enrichment R.
Then B10, with 3.68 enrichment R; and B11, with 6.25 enrichment R.
With B12, the binding signal was found to be 3.39 enrichment R.
Turning to B13, the binding signal was determined as 0.355 enrichment R.
Consider B14, for which the binding signal was 1.05 enrichment R.
B15 had a binding signal of 1.11 enrichment R.
Under B16 stands 0.866 enrichment R; under B17, 0.843 enrichment R.
B18 showed a binding signal of 1.53 enrichment R.
Take B19: the binding signal was determined as 1.05 enrichment R.
Consider B20, for which the binding signal came out at 0.524 enrichment R.
Molecule B21 displayed a binding signal of 1.65 enrichment R.
Molecule B22 showed a binding signal of 1.34 enrichment R.
